Most compounds without a hit are left out; they make up all but 10% or so of the library.
BAZ2B block = BAZ2B (human) inhibition; AID 504333; AlphaScreen BAZ2B-H3K14Ac peptide displacement; Q9UIF8; Potency, µM (series often up to 114 µM), most hits filed as inhibitors; 360,000 tested, 4.4% active; also: nearly all actives have a fitted effect of over 60% in size
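Protein-peptide AlphaScreen: BAZ2B 50 nM, b-H3K14Ac 50 nM, 1x PBS pH 7.4 + 0.01% Tween-20. Preincubation 30 min RT; cpd 30 min RT (top 110 uM); beads 20 min RT, light-protected.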
JMJD2A Tudor = blocks the human JMJD2A Tudor domain | AlphaScreen JMJD2A-Tudor / H3K4me3 peptide binding | Potency, µM (doses to about 114 µM), hits mostly inhibitors | 390,000 tested, 4.4% active; also: nearly all actives have a fitted effect of over 50% in size
L3MBTL1 inh = blocks human L3MBTL1; AID 485360; Q9Y468; 230,000 tested, 0.66% active; AlphaScreen L3MBTL1–H3K9me1 peptide binding; Potency, µM (series often up to 57.1 µM), usual class: inhibitors; also: nearly all actives have a fitted effect of over 60% in size
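Displacement of a biotinylated histone H3(1-15) peptide monomethylated at Lys9 (75 nM) from L3MBTL1 (50 nM) was measured by AlphaScreen after a 30 min room-temperature compound incubation; cefsulodin titration served as intraplate control.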
HP1b binding inh = HP1-beta chromodomain-methylated histone interaction inhibition; P83916; Potency, µM (top dose mostly 114 µM), usual class: inhibitors; AlphaScreen HP1-beta / biotin-H3K9me3 peptide binding; 390,000 tested, 0.56% active; also: nearly all actives have a fitted effect of over 70% in size
Target sequence (P83916 whole entry, looked up): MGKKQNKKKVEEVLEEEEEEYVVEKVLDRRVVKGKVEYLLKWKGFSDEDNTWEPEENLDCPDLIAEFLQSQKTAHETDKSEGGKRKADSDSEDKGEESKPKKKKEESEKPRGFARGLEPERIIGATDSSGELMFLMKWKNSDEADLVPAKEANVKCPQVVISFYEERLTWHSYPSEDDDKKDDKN
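AlphaScreen: HP1-beta (50 nM) preformed 30 min with biotin-H3(1-18)K9me3 peptide (50 nM) in PBS pH 7.4, 0.01% Tween-20. Compound added for 30 min at RT, then streptavidin donor/nickel chelate acceptor beads (10 ug/mL) for 30 min.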
G9a inh = G9a (human) methyltransferase inhibition | AID 504332 | 350,000 tested, 8.8% active | Potency, µM (top dose mostly 102 µM), hits mostly inhibitors | Q96KQ7 | G9a H3K9 monomethylation, AlphaScreen, 2 h; also: nearly all actives have a fitted effect of over 75% in size
Target sequence (Q96KQ7 913-1193 limits assumed): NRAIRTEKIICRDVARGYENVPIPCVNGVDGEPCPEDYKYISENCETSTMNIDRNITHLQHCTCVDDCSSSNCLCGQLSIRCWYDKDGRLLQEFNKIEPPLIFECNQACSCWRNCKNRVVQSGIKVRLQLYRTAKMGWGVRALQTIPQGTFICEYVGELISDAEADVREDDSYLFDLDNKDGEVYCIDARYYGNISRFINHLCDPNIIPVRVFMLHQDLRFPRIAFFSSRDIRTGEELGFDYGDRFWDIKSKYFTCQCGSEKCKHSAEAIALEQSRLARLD
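AlphaScreen read-out: biotin-H3K9 peptide (500 nM) methylation by 20 nM enzyme with 20 uM SAM, 2 h at room temperature after 15 min compound preincubation; anti-monomethyl H3K9 antibody plus donor/acceptor beads, 10 min dark.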
GLS inhibitor = glutaminase GLS (human) inhibition | Potency, µM (titrated, usually from 45.5 µM), actives largely listed as inhibitors | 410,000 tested, 0.21% active | O94925 | GLS enzymatic activity, qHTS titration
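hKGA; 45 mM KH2PO4 pH 8.2 + 0.02% Tween-20; cpd via pin tool; 1 mM Gln soln; GluOx/HRP/Amplex Red; RT 30 min; fluor. t0 & final.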
Large screens that a line does not name were inactive. Calls follow the shape of the dose curve; as a rule, active = well fitted curve in the direction sought with a large enough effect; inconclusive = small, poorly fitted or top-dose-only effect, or another doubt; inactive = no such curve, though single readings can be large; an effect the other way counts as inactive or inconclusive.

C[C@H]1CN([C@@H](C)CO)C(=O)Cc2cc(NC(=O)C3CC3)ccc2O[C@H]1CN(C)Cc1ccc(Oc2ccccc2)cc1	JMJD2A Tudor inconclusive (no result: BAZ2B block, G9a inh)
CCn1cc(C(=O)NC(=S)Nc2cccc(O)c2)cn1	G9a inh 11µM (no result: L3MBTL1 inh)
Cc1ccc2c(CN3CCN(C(=O)c4ccc(F)cc4)CC3)cc(=O)oc2c1	none (no result: L3MBTL1 inh)
COc1cccc(Nc2nc(-c3sc(NC(=O)CC(C)C)nc3C)cs2)c1	BAZ2B block inconclusive, JMJD2A Tudor inconclusive, G9a inh inconclusive
Cn1cccc1/C=N/n1c(-c2ccco2)n[nH]c1=S	BAZ2B block inconclusive, JMJD2A Tudor 20µM, L3MBTL1 inh inconclusive (no result: G9a inh)
S=c1[nH]nc(-c2cccnc2)n1/N=C/C=C/c1ccccc1	JMJD2A Tudor 7.08µM, G9a inh 1.78µM, GLS inhibitor inconclusive
Cc1ccc2nc(Nc3ccc(Br)cc3)nc(-c3ccccc3)c2c1	none (no result: L3MBTL1 inh)
CCOC(=O)c1c(NC(=O)COc2cccc(C)c2C)sc2c1CCC(CC)C2 (stereo unspecified)	none (no result: L3MBTL1 inh)
CCOC(=O)C1CCN(c2nc3c(S(=O)(=O)c4ccccc4)nnn3c3ccc(Cl)cc23)CC1	none (no result: L3MBTL1 inh)
COc1ccccc1NC(=S)NCCc1ccccc1	none
CCN(CC)CCn1c2c(c(SCC(=O)Nc3ccc4c(c3)OCO4)nc1=O)CCC2	G9a inh 35µM
S=c1[nH]nc(-c2ccco2)n1/N=C/c1c(Cl)cccc1Cl	JMJD2A Tudor inconclusive, G9a inh 0.4µM (no result: L3MBTL1 inh)
COc1ccc(CC(CC(=O)O)C(=O)Nc2ccc(Cl)c(Cl)c2)cc1 (stereo unspecified)	JMJD2A Tudor 8.9µM
O=C(COC(=O)c1ccccc1O)NNC(=O)c1ccc(Br)cc1	G9a inh inconclusive
Cc1cc(C)nc(N/N=C/c2ccc(Cl)cc2)n1	G9a inh 44.7µM
CNc1cc([N+](=O)[O-])ccc1N/C=C/C(=O)c1cccs1	BAZ2B block 50µM, JMJD2A Tudor inconclusive, G9a inh inconclusive
CC(=O)N1CCc2c(sc3c2c(=O)n(-c2cc(Cl)ccc2C)c(=O)n3Cc2ccccc2F)C1	BAZ2B block inconclusive (no result: L3MBTL1 inh)
NC(=O)CSc1nc2c(oc3ccccc32)c(=O)n1-c1ccccc1F	none (no result: L3MBTL1 inh)
COc1ccccc1CNC(=O)C1CCN(C2=NS(=O)(=O)C(c3ccc(C)c(C)c3)=C2C)CC1	JMJD2A Tudor 56.2µM (no result: L3MBTL1 inh)
CC(O)CNc1ccc([N+](=O)[O-])cc1S(=O)(=O)N1CCOCC1 (stereo unspecified)	none
CCOC(=O)c1c(C)[nH]c(C)c1C(=O)CSc1nnc(-c2ccco2)n1Cc1ccccc1	BAZ2B block inconclusive, G9a inh inconclusive (no result: L3MBTL1 inh)
COc1cc(C(=O)Nc2ccc(C#N)cc2)c([N+](=O)[O-])cc1OC	none (no result: L3MBTL1 inh)
CCC1(c2ccccc2)NC(=O)N(CC(=O)Nc2cccc(S(=O)(=O)N3CCCCC3)c2)C1=O (stereo unspecified)	G9a inh 45µM
Cc1cc(SCC(=O)Nc2nsc(-c3ccc(C(C)(C)C)cc3)n2)nc2ccccc12	none (no result: L3MBTL1 inh)
CC1CCCN(C(=O)c2ccc(-c3ccccc3Cl)o2)C1 (stereo unspecified)	BAZ2B block inconclusive, G9a inh 44.7µM
O=c1c(-c2cc(F)cc(F)c2)nc2cnc(N3CCNCC3)nc2n1CCc1ccccc1	none (no result: BAZ2B block, JMJD2A Tudor, L3MBTL1 inh, HP1b binding inh, GLS inhibitor)
O=C(Nc1cccc(-c2nc3ccccc3o2)c1)C(F)(F)F	none (no result: L3MBTL1 inh)
COc1cc(CN(CCc2c(C)[nH]c3ccc(C)cc23)C(=S)NC(C)(C)C)cc(OC)c1OC	BAZ2B block inconclusive, JMJD2A Tudor 50µM, HP1b binding inh inconclusive, G9a inh inconclusive
COc1cc(OC)c(-c2c3cc(O)c(=O)cc-3oc3cc(O)c(O)cc23)cc1OC	BAZ2B block 1.1µM, JMJD2A Tudor 1.1µM, L3MBTL1 inh 0.79µM, G9a inh 10µM
S=C(NCCN1CCOCC1)N1CCN(c2cccc(Cl)c2)CC1	BAZ2B block 28.2µM, JMJD2A Tudor 8.91µM, G9a inh 35.5µM (no result: L3MBTL1 inh)
O=C(CCCCn1c(=O)c2ccccc2n(Cc2ccccc2Cl)c1=O)NCc1ccc2c(c1)OCO2	none (no result: L3MBTL1 inh)
O=C(O)CC/C(=N\Nc1ccc([N+](=O)[O-])cc1S(=O)(=O)N1CCOCC1)c1cccs1	G9a inh 35µM, GLS inhibitor inconclusive
Cc1nn(C)c2c1c(C(F)(F)F)cc(=O)n2Cc1cccc(Br)c1	none (no result: L3MBTL1 inh)
Cc1ccc(S(=O)(=O)CCC(=O)Nc2nc(C(C)(C)C)cs2)cc1	none (no result: L3MBTL1 inh)
O=C(CN1C(=O)CCc2cc(S(=O)(=O)N3CCOCC3)ccc21)NCc1ccc(F)cc1	none (no result: L3MBTL1 inh)
COc1ccc(CC2SC(=Nc3ccc(F)cc3)NC2=O)cc1 (stereo unspecified)	G9a inh 56µM (no result: L3MBTL1 inh)
CCOC(=O)C1=C(CN(CC)Cc2ccccc2)NC(=O)NC1c1ccc(OC(C)C)cc1 (stereo unspecified)	G9a inh inconclusive (no result: BAZ2B block, L3MBTL1 inh)
COc1ccc(CN2COc3ccc4c(-c5ccc(OC)cc5)cc(=O)oc4c3C2)cc1	none (no result: L3MBTL1 inh)
CN(CC(=O)Nc1ccccc1C(F)(F)F)C(=O)c1cc(Cl)nc2ccccc12	none
Cc1ccc(NC(=O)COc2coc(CN3CCc4ccccc43)cc2=O)c(C)c1	BAZ2B block 50µM, JMJD2A Tudor inconclusive, G9a inh inconclusive
O=C(O)c1ccc(-c2nc(-c3ccccc3)c(-c3ccccc3)[nH]2)cc1	BAZ2B block inconclusive, JMJD2A Tudor 79.4µM, HP1b binding inh 39.8µM
COc1ccc(-c2[nH]c(-c3ccc4c(c3)OCO4)nc2-c2ccccc2)cc1	BAZ2B block inconclusive, JMJD2A Tudor inconclusive, G9a inh inconclusive
CC(C)Cn1c(=O)c2ccccc2n2c(CCC(=O)NC(C)c3ccccc3)nnc12 (stereo unspecified)	none (no result: L3MBTL1 inh)
CC1CCN(CCCCOc2ccccc2-c2ccccc2)CC1	BAZ2B block 79µM, JMJD2A Tudor 4.5µM, HP1b binding inh inconclusive, G9a inh 13µM
Cc1nn(-c2ccccc2)c2c1cc1c(=O)n(C)c(=O)nc-1n2-c1cccc(Cl)c1	none (no result: BAZ2B block, L3MBTL1 inh)
COc1cccc(Nc2nc(-c3sc(NC(=O)c4ccccc4)nc3C)cs2)c1	BAZ2B block inconclusive, JMJD2A Tudor 79µM, HP1b binding inh inconclusive, G9a inh 50µM
CCOc1ccccc1NC(=O)Cc1csc(COc2cccc(C)c2)n1	none (no result: L3MBTL1 inh)
CCCCOc1ccc(C2C(C(=O)c3cccs3)=C(O)C(=O)N2CCN2CCOCC2)cc1 (stereo unspecified)	none (no result: G9a inh)
O=S(=O)(Nc1ccc(-c2ccc(N3CCCC3)nn2)cc1)c1cc(F)ccc1F	none (no result: L3MBTL1 inh)
COc1ccc(/C(C)=N/NC(=O)CNC(=O)Cc2ccccc2)c(OC)c1	none (no result: G9a inh)
